Assay results taken from PubChem BioAssay AID1159580 (chemical genetic matrix, 2015).
The whole screen tested about 5,500 compounds, of which about 2,000 (36%) were called active. Another 18% or so got no clear call; they are omitted. Cut-off read from the data, not from the text of the source: active = normalized growth mostly below about 0.91 (no sharp cut-off); inconclusive = no clear call, values can overlap the other calls; inactive = mostly above about 0.92. The list shows a part of the results.

Assay: chemical genetic growth profiling, strain panel (AID 1159580);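 note: tested at 20 µM; growth read once vehicle control cultures reached saturation at 30 °C; 1 = growth at the plate median or of vehicle wells; lower values mean less growth of the strain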
Conditions: S. cerevisiae deletion strains, growth OD

Measured: normalized growth

C[C@]12CCC3C(CC[C@H]4C[C@H](OS(=O)(=O)O)CC[C@]34C)C1CCC2=O (some centres not stated)
inactive: locus YAL021C, strain ccr4, active compounds read low 1.02 | locus YAL026C, strain drs2, active compounds read low 1.05 | locus YAL030W, strain snc1, active compounds read low 1.05 | locus YBL061C, strain skt5, active compounds read low 1.05 | locus YBR009C, strain hhf1, active compounds read low 1.06 | locus YBR023C, strain chs3, active compounds read low 1.05 | locus YBR171W, strain sec66, active compounds read low 1.08 | locus YBR231C, strain swc5, active compounds read low 1.06 | locus YBR279W, strain paf1, active compounds read low 1.03 | locus YCL011C, strain gbp2, active compounds read low 1.05 | locus YCL016C, strain dcc1, active compounds read low 1.04 | locus YCL061C, strain MRC1, active compounds read low 1.05 | locus YCL069W, strain vba3, active compounds read low 1.04 | locus YCR088W, strain abp1, active compounds read low 1.04 | locus YDL005C, strain med2, active compounds read low 1.06 | locus YDL040C, strain nat1, active compounds read low 1.04 | locus YDR001C, strain nth1, active compounds read low 1.04 | locus YDR069C, strain doa4, active compounds read low 1.05 | locus YDR137W, strain rgp1, active compounds read low 1.05 | locus YDR159W, strain sac3, active compounds read low 1.08 | locus YDR195W, strain ref2 1.06 | locus YDR297W, strain sur2, active compounds read low 1.05 | locus YDR334W, strain swr1, active compounds read low 1.05 | locus YDR335W, strain msn5, active compounds read low 1.04 | locus YDR392W, strain spt3, active compounds read low 1.07 | locus YEL003W, strain gim4, active compounds read low 1.03 | locus YEL037C, strain rad23, active compounds read low 1.04 | locus YEL061C, strain CIN8 (second series), active compounds read low 1.05 | locus YER015W, strain faa2, active compounds read low 1.05 | locus YER016W, strain bim1, active compounds read low 1.04 | locus YER111C, strain swi4, active compounds read low 1.06 | locus YER155C, strain BEM2 (second series), active compounds read low 1.06 | locus YFR010W, strain ubp6, active compounds read low 1.05 | locus YGL167C, strain pmr1, active compounds read low 1.06 | locus YGL173C, strain kem1, active compounds read low 1.04 | locus YGL227W, strain vid30, active compounds read low 1.05 | locus YGL240W, strain doc1, active compounds read low 1.04 | locus YGL253W, strain hxk2, active compounds read low 1.04 | locus YHR013C, strain ard1, active compounds read low 1.12 | locus YHR027C, strain rpn1, active compounds read low 1.05 | locus YHR142W, strain chs7, active compounds read low 1.05 | locus YJL092W, strain hpr5, active compounds read low 1.05 | locus YJL095W, strain BCK1 (second series), active compounds read low 1.04 | locus YJL115W, strain asf1, active compounds read low 1.06 | locus YJL129C, strain trk1, active compounds read low 1.11 | locus YJL154C, strain vps35, active compounds read low 1.04 | locus YJL164C, strain tpk1, active compounds read low 1.05 | locus YJL166W, strain qcr8, active compounds read low 1.05 | locus YJL187C, strain SWE1, active compounds read low 1.05 | locus YKL160W, strain elf1, active compounds read low 1.03 | locus YKR026C, strain gcn3, active compounds read low 1.06 | locus YKR091W, strain srl3, active compounds read low 1.04 | locus YLL001W, strain dnm1, active compounds read low 1.05 | locus YLL026W, active compounds read low 1.05 | locus YLL041C, strain sdh2, active compounds read low 1.05 | locus YLR027C, strain aat2, active compounds read low 1.05 | locus YLR221C, strain rsa3, active compounds read low 1.05 | locus YLR258W, strain gsy2, active compounds read low 1.06 | locus YLR262C, strain YPT6 (second series), active compounds read low 1.04 | locus YLR320W, strain mms22, active compounds read low 1.06 | locus YLR342W, strain FKS1, active compounds read low 1.06 | locus YLR357W, strain rsc2, active compounds read low 1.06 | locus YLR370C, strain arc18, active compounds read low 1.05 | locus YLR384C, strain iki3, active compounds read low 1.05 | locus YML120C, strain ndi1, active compounds read low 1.05 | locus YMR058W, strain fet3, active compounds read low 1.04 | locus YMR125W, strain sto1, active compounds read low 1.05 | locus YMR129W, active compounds read low 1.05 | locus YMR205C, strain PFK2, active compounds read low 1.07 | locus YMR231W, strain pep5, active compounds read low 1.03 | locus YNL071W, strain lat1, active compounds read low 1.05 | locus YNL209W, strain ssb2, active compounds read low 1.04 | locus YNL248C, strain rpa49, active compounds read low 1.04 | locus YNL322C, strain KRE1 (second series), active compounds read low 1.04 | locus YNR049C, strain mso1, active compounds read low 1.05 | locus YOR001W, strain rrp6, active compounds read low 1.04 | locus YOR070C, strain gyp1, active compounds read low 1.06 | locus YOR080W, strain dia2, active compounds read low 1.07 | locus YOR083W, strain WHI5, active compounds read low 1.04 | locus YOR106W, strain vam3, active compounds read low 1.03 | locus YOR270C, strain vph1, active compounds read low 1.1 | locus YOR290C, strain snf2, active compounds read low 1.04 | locus YPL051W, strain arl3, active compounds read low 1.05 | locus YPL078C, strain atp4, active compounds read low 1.03 | locus YPL106C, strain sse1, active compounds read low 1.1 | locus YPL240C, strain hsp82, active compounds read low 1.04
active: locus YOR265W, strain rbl2, active compounds read low 1.08 [resistant]
